Inconclusive results are not listed. A number with no mark means an inactive call. Activity calls are given as the source filed them. The call rests on the fitted dose curve; in most records, active means well fitted cell-killing curve with a large enough effect; inconclusive means small, poorly fitted or top-dose-only effect; inactive means flat fitted curve, though single readings scatter.
Test: Cellular viability qHTS for adrenocortical cancer (ACC) cell line NCI-H295R (AID 1963990); further: nearly all actives have a fitted effect of over 60% in size;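 on activity change, negative = viability loss: 0% = DMSO only wells and -100% = full killing with cytotoxic reference compound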
Details: CellTiter-Glo ATP luminescence, 48 h; series mostly up to 46.1 µM; activity change, negative = viability loss: at the top concentration
Procedure, shortened: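 IC50 and maximal efficacy derive from four-parameter logistic modelling of titration curves, with reads scaled between DMSO-only wells (0%) and doxorubicin hydrochloride (100% inhibition). Compounds spanned up to 46 uM over 48 h.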

Q: With `Cc1cc(OCCCc2c3n(c4c(-c5c(C)nn(C)c5C)c(Cl)ccc24)[C@H](C)CN(c2cn(C)c4ccc(C(=O)O)cc24)C3=O)cc(C)c1Cl` as the molecule, how does the Potency read?
A: 2 µM (active)

Q: For `CCN1CCN(c2cc(-c3ccc(F)cc3)c3c(n2)CCCCCC3)CC1`, which “activity change, negative = viability loss” value is on record?
A: -4.07% [at 20 µM]

Q: For `CCOC(=O)[C@H](CCc1ccccc1)N[C@@H](C)C(=O)N1[C@H](C(=O)O)C[C@@H]2CCC[C@@H]21`, which Potency is on record?
A: inactive

Q: Which “activity change, negative = viability loss” value does the source give for `Brc1c(NC2=NCCN2)ccc2nccnc12` here?
A: -5.91%

Q: Which “activity change, negative = viability loss” value does the source give for `CC(=O)N[C@H]1[C@H](O[C@@H]2c3ccc(c(Cl)c3)Oc3cc4cc(c3O[C@@H]3O[C@H](CO)[C@@H](O)[C@H](O)[C@H]3NC(=O)CCCCCCCC(C)C)Oc3ccc(cc3Cl)C[C@H]3NC(=O)[C@H](N)c5ccc(O)c(c5)Oc5cc(O)cc(c5)[C@H](NC3=O)C(=O)N[C@H]4C(=O)N[C@H]3C(=O)N[C@@H]2C(=O)N[C@@H](C(=O)O)c2cc(O)cc(O[C@H]4O[C@H](CO)[C@@H](O)[C@H](O)[C@@H]4O)c2-c2cc3ccc2O)O[C@H](CO)[C@@H](O)[C@@H]1O` here?
A: -3.17%

Q: Which “activity change, negative = viability loss” value does the source give for `CCC1Nc2cc(Cl)c(S(N)(=O)=O)cc2S(=O)(=O)N1` (stereo unspecified) here?
A: -24.7%

Q: Which Potency does the source give for `O=C(/C=C/c1cccc(S(=O)(=O)Nc2ccccc2)c1)NO` here?
A: 2.51 µM (active)

Q: For `Nc1ccc(C(=O)OCC(O)CO)cc1` (stereo unspecified), which “activity change, negative = viability loss” value is on record?
A: -2.29%

Q: With `CO[C@@]1(NC(=O)C(C(=O)O)c2ccc(O)cc2)C(=O)N2C(C(=O)O)=C(CSc3nnnn3C)CO[C@@H]21` (stereo partly specified) as the molecule, how does the “activity change, negative = viability loss” value read?
A: -1.35%

Q: For `Cc1ccc(-c2ncc(Cl)cc2-c2ccc(S(C)(=O)=O)cc2)cn1`, which Potency is on record?
A: inactive

Q: For `CNCc1ccc(-c2cc(-c3nc(-c4ccc(S(=O)(=O)C(C)C)cc4)cnc3N)on2)cc1`, which Potency is on record?
A: 0.316 µM (active)
